# Records with an inconclusive call do not appear. Activity calls are given as the source filed them. Rule for the calls: active = hit-call score of the fitted dose curve at least 0.9, where 1 is the maximum; inconclusive = response in the unintended direction; inactive = score below 0.9.
# Target: Nuclear receptor subfamily 1 group I member 2 (Homo sapiens) (UniProt O75469)
# Test: ATG_PXR_TRANS: Attagene TRANS-FACTORIAL HepG2 Assay for human Pregnane X Receptor (PXR) (AID 2283008)
# Protocol: ATG_TRANS is a cell-based, multiplexed-readout assay that uses HepG2, a human liver cell line, with measurements taken at 24 hours after chemical dosing in a 24-well plate.ATG_PXR_TRANS is one of 30 assay component(s) measured or calculated from the ATG_TRANS assay. It is designed to make measurements of mRNA induction, a form of inducible reporter, as detected with fluorescence intensity signals by Reverse transcription polymerase chain reaction (RT-PCR) and Capillary electrophoresis technology.Data from the assay component ATG_PXR_TRANS was analyzed into 1 assay endpoint. This assay endpoint, ATG_PXR_TRANS, was analyzed in the positive analysis fitting direction relative to DMSO as the negative control and baseline of activity. Using a type of inducible reporter, measures of mRNA for gain-of-signal activity can be used to understand the reporter gene at the transcription factor-level as they relate to the gene NR1I2. Furthermore, this assay endpoint can be referred to as a primary readout, because this assay has produced multiple assay endpoints where this one serves a reporter gene function. To generalize the intended target to other relatable targets, this assay endpoint is annotated to the nuclear receptor intended target family, where the subfamily is non-steroidal.
# Human liver HepG2 cells are transiently transfected with multiple reporter transcription units (MRTUs) in 6-well plates using FuGene 6 reagent (Roche; 3 ml FuGene/1 mg DNA). The MRTU constructs are regulated by a cis-regulating element (promoter). […] A major difference between the CIS and TRANS system is that in CIS activities of endogenous TFs are measured, whereas the TRANS assay evaluates changes in activities of exogenous, chimeric NR-Gal4 proteins. […] At the end of 24 hour incubation, total RNA was isolated using TriZol reagent (Invitrogen). The isolated RNA is then reverse-transcribed using oligo(dT) primer and Mo-MLV reverse transcriptase (Invitrogen) with DNAse I (Ambion) treatment for 30 min. The one-tenth of the produced cDNA was amplified by PCR using Taq DNA polymerase (Invitrogen) and two reporter sequence-specific primers. The PCR products were fluorescently labeled by primer extension with 6-arboxyfluorescein (6-FAM) 5'-labeled reporter sequence-specific primer (2 min at 95 C, 20 s at 68 C and 10 min at 72 C) and these products were digested with 5U of HpaI (New England Biolabs) for 2h at 37 C. The fragments were purified using Qiaquick PCR columns (Qiagen), analyzed on an ABI 3130xL genetic analyzer (Applied Biosystems) with peak positions identified by using a set of X-rhodamine (ROX)-labeled MapMarker1000 molecular weight standards (BioVentures). The raw capillary electrophoresis data was processed using Attagraph software (Attagene).
# Sequence of Nuclear receptor subfamily 1 group I member 2 (Homo sapiens) (O75469 whole entry, looked up): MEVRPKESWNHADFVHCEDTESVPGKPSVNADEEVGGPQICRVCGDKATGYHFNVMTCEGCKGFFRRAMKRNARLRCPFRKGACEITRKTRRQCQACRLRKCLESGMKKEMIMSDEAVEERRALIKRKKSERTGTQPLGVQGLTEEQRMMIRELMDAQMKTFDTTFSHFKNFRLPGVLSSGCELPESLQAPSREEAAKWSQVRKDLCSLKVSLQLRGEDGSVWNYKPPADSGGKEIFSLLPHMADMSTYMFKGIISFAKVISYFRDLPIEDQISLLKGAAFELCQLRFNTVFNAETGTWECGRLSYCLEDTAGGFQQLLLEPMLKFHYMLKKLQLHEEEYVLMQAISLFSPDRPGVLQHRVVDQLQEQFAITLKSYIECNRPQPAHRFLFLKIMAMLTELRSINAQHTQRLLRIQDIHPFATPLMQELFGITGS
SMILES,outcome,AC50
CCCCC(CC)COC(=O)CCCCCCCCC(=O)OCC(CC)CCCC (stereo not given),inactive,–
CC[C@H]1OC(=O)[C@H](C)[C@@H](O[C@H]2C[C@@](C)(OC)[C@@H](O)[C@H](C)O2)[C@H](C)[C@@H](O[C@@H]2O[C@H](C)C[C@H](N(C)C)[C@H]2O)[C@](C)(O)C[C@@H](C)C(=O)[C@H](C)[C@@H](O)[C@]1(C)O,inactive,–
COc1cccc(-c2ccc(/C=C\CN3CCCCCC3)cc2Cl)c1,–,4.81 µM (active)
CC(C)=CCC/C(C)=C/CO,inactive,–
CC[C@H](C)C(=O)O[C@H]1C[C@@H](C)C=C2C=C[C@H](C)[C@H](CC[C@@H]3C[C@@H](O)CC(=O)O3)[C@H]21,–,2.51 µM (active)
CCCCCCCCO,inactive,–
Cc1ccc(C)c(O)c1,inactive,–
CCOC(=O)COc1ccc2c(c1)CC(NCC(O)c1cccc(Cl)c1)CC2 (stereo not given),inactive,–
CC/C(=C\C(=N/O)C(N)=O)C(C)[N+](=O)[O-] (stereo not given),inactive,–
Oc1ccc2c(c1)-c1ccccc1C2,inactive,–
C1=CCCC=CCCC=CCC1,–,56.5 µM (active)
CCc1cc(SCc2sc(-c3ccc(C(F)(F)F)cc3)nc2CN2CCN(c3ccc(OC)cc3)CC2)ccc1OCC(=O)O,–,4.69 µM (active)
Cc1ccc(N)cc1O,inactive,–
CCCCCCc1ccc(O)cc1O,inactive,–
O=C(O)CC(O)C(=O)O (stereo not given),inactive,–
Cn1c(=O)cc(Oc2ccc(F)cc2F)c2cnc(NCC(C)(C)O)nc21,inactive,–
NC(=O)NO,inactive,–
CCN(C(=O)c1cc(C)cc(OC[C@H](C)Nc2ccncc2)c1)C(C)C,–,7.38 µM (active)
O=C(CCCCCCCCc1cccnc1)N1CCC(C=C(c2ccccc2)c2ccccc2)CC1,–,1.08 µM (active)
O=c1[nH]c2ccc(S(=O)CCN3CCC(Cc4ccc(F)cc4)CC3)cc2o1 (stereo not given),–,6.22 µM (active)

SMILES,outcome,AC50
COc1ccc(/C=C/S(=O)(=O)NC(=O)c2ccc(C)cc2Cl)cc1,inactive,–
O=C(O)CCN(C1(C(=O)NO)CCCC1)S(=O)(=O)c1ccc(Oc2ccc(F)cc2)cc1,inactive,–
Cc1[nH]cnc1C[C@H]1CCc2c(C)c3ccccc3n2C1=O,inactive,–
Cc1c(-c2cccnc2)c2ccccc2n1CCCCC(=O)O,inactive,–
CN(C)c1ccc(Cc2ccc(N(C)C)cc2)cc1,inactive,–
COc1ccc2sc(C(=O)Nc3nnn[nH]3)c(OC(C)C)c2c1,inactive,–
CC(=O)OC[C@H]1O[C@@](COC(C)=O)(O[C@H]2O[C@H](COC(C)=O)[C@@H](OC(C)=O)[C@H](OC(C)=O)[C@H]2OC(C)=O)[C@@H](OC(C)=O)[C@@H]1OC(C)=O,inactive,–
CC(O)CN(CCN(CC(C)O)CC(C)O)CC(C)O (stereo not given),inactive,–
O=P(OC(CCl)CCl)(OC(CCl)CCl)OC(CCl)CCl,–,0.377 µM (active)
O=C1CCCCCN1,inactive,–
CNS(=O)(=O)c1cc(C(=O)N2CCC(CCN3C4CCC3CC(n3c(C)nc5ccccc53)C4)(c3cccc(F)c3)CC2)c(Cl)cc1F (stereo not given),–,0.779 µM (active)
Nc1ccc(Nc2ccccc2)cc1,inactive,–
Cc1ccc(S(=O)(=O)O)cc1C,inactive,–
CC1=CC(=O)CC(C)(C)C1,inactive,–
CCCCCCCCCCCCc1ccccc1,inactive,–
O=C(OC[C@H]1O[C@@H](OC(=O)c2cc(O)c(O)c(OC(=O)c3cc(O)c(O)c(O)c3)c2)[C@H](OC(=O)c2cc(O)c(O)c(OC(=O)c3cc(O)c(O)c(O)c3)c2)[C@@H](OC(=O)c2cc(O)c(O)c(OC(=O)c3cc(O)c(O)c(O)c3)c2)[C@@H]1OC(=O)c1cc(O)c(O)c(OC(=O)c2cc(O)c(O)c(O)c2)c1)c1cc(O)c(O)c(OC(=O)c2cc(O)c(O)c(O)c2)c1,inactive,–
O=C(O)c1cccc(N(Cc2cccnc2)c2ccc(OC(F)F)c(OC(F)F)c2)c1,–,11.1 µM (active)
CC(C)=CCC/C(C)=C\CO,–,8.73 µM (active)
C=CCCCCCCCCC(=O)O,inactive,–
CCCN(C1CCN(C(=O)C2CCNCC2)CC1)[C@@H]1CCc2ccc(OC)cc2C1,inactive,–

# Reference: PubChem BioAssay (EPA / NIEHS)
